The panel holds about 79,000 compounds, 15% with a hit somewhere; the sample as a whole holds those more often. Unmarked numbers belong to inactive results. Activity calls are given as the source filed them. No stated cut-off is given here; in the data, active means growth inhibition above about 70%; inactive means the rest.
How the values were obtained:
[1] = NCI Yeast Anticancer Drug Screen. Data for the rad50 strain (AID 155);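 further: 0% = growth of vehicle-only cultures of the same strain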; conditions: S. cerevisiae rad50 strain growth inhibition, active compounds read high
In short: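 Yeast carrying a defined DNA repair defect were exposed to test compounds, and growth was compared with vehicle-treated controls to give percent inhibition.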

[2] = NCI Yeast Anticancer Drug Screen. Data for the mec2-1 strain (AID 157); conditions: S. cerevisiae mec2-1 strain, active compounds read high
In short: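 Cells of the genetically defined mec2-1 yeast strain are incubated with test compound. Inhibition of growth is calculated against vehicle-treated controls.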

[3] = NCI Yeast Anticancer Drug Screen. Data for the sgs1 mgt1 strain (AID 161);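 further: 0% = growth of cultures given vehicle only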; conditions: S. cerevisiae sgs1 mgt1 strain, active compounds read high
In short: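 Genetically altered yeast, compound exposure, growth inhibition relative to vehicle.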

[4] = NCI Yeast Anticancer Drug Screen. Data for the cln2 rad14 strain (AID 165);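 further: 0% = growth equal to vehicle treated cultures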; conditions: S. cerevisiae cln2 rad14 strain, active compounds read high
In short: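 The screen exposed genetically defined yeast (cln2 rad14) to test compounds and scored growth inhibition relative to vehicle-treated controls.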

[5] = NCI Yeast Anticancer Drug Screen. Data for the bub3 strain (AID 167); conditions: S. cerevisiae bub3 mutant strain, active compounds read high
In short: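 Compounds were applied to a genetically altered yeast strain carrying a cell-cycle control defect. Growth inhibition was scored against vehicle-treated controls.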

[6] = NCI Yeast Anticancer Drug Screen. Data for the mlh1 rad18 strain (AID 175); conditions: S. cerevisiae mlh1 rad18 strain growth inhibition, active compounds read high
In short: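 Compound-treated yeast growth, normalised to vehicle controls. Strain bears defined DNA repair mutations.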

[7] = at 5.0 µM (retest, dose inferred, filed as 0.5)
[8] = at 50.0 µM (retest, dose inferred, filed as 5.0)

Row | Compound | growth inhibition [1, 7] | growth inhibition [1, 8] | growth inhibition ([1]; at 50.0 µM) | growth inhibition [2, 7] | growth inhibition [2, 8] | growth inhibition ([2]; at 50.0 µM) | growth inhibition [3, 7] | growth inhibition [3, 8] | growth inhibition ([3]; at 50.0 µM) | growth inhibition [4, 7] | growth inhibition [4, 8] | growth inhibition ([4]; at 50.0 µM) | growth inhibition [5, 7] | growth inhibition [5, 8] | growth inhibition ([5]; at 50.0 µM) | growth inhibition [6, 7] | growth inhibition [6, 8] | growth inhibition ([6]; at 50.0 µM)
1 | c1ccc2c(c1)CCCc1cc3ccccc3nc1-2 | 27% | 96% (active) | 84.8% (active) | -30% | 98% (active) | 92.8% (active) | -1% | 96% (active) | 93% (active) | -12% | 96% (active) | 92% (active) | 18% | 97% (active) | 91.9% (active) | -36% | 96% (active) | 89.7% (active)
2 | O=S(=O)(Nc1ccccc1)c1ccccc1C(O)(c1ccccc1)c1ccccc1 | 6% | 71% (active) | 93.6% (active) | -15% | 94% (active) | 73.1% (active) | -179% | 48% | 92.1% (active) | -2% | 82% (active) | 85.2% (active) | 15% | 96% (active) | 81.2% (active) | -21% | 92% (active) | 95.5% (active)
3 | COc1ccc(/C=C2\CCC(CN3CCOCC3)C2=O)cc1 (configuration not stated) | 65% | 99% (active) | 93.5% (active) | 92% (active) | 100% (active) | 93.8% (active) | 55% | 99% (active) | 93.2% (active) | 46% | 99% (active) | 91.8% (active) | 96% (active) | 99% (active) | 92.7% (active) | 89% (active) | 97% (active) | 89.7% (active)
4 | NC(=S)C1CCC(C2CCCCC2)CC1 (configuration not stated) | 5% | 97% (active) | 96.5% (active) | 14% | 96% (active) | 94.8% (active) | 13% | 97% (active) | 97.2% (active) | -4% | 94% (active) | 83.5% (active) | 13% | 97% (active) | 96.3% (active) | 21% | 97% (active) | 95.8% (active)
5 | COc1ccc(C(=O)Nc2ccccc2OC)cc1 | 5% | 8% | 3.45% | -13% | -29% | 12.2% | 4% | 10% | 15.1% | 6% | 17% | 19.1% | 6% | 20% | 10.7% | 18% | 23% | 9.5%
6 | CC(=O)OC(c1ccc(Cl)cc1)c1ccc(Cl)cc1 | -43% | 1% | 16.5% | -11% | -8% | -2% | -7% | 20% | 18.8% | -17% | 4% | 8.85% | 2% | 0% | 0.2% | -22% | 16% | 18.9%
7 | CC(=O)c1c(-c2ccco2)c(C#N)c(=S)n(C2OC(CO)C(O)C(O)C2O)c1-c1ccccc1 (configuration not stated) | -9% | 12% | 32.9% | -4% | 17% | 49.6% | 0% | 44% | 58.5% | 14% | 28% | 35.2% | 8% | 20% | 50.8% | -25% | 45% | 62.6%
8 | CC(NNC(=S)N1CCCC1)c1cccnn1 (configuration not stated) | 98% (active) | 99% (active) | 89% (active) | 91% (active) | 99% (active) | 92.3% (active) | 97% (active) | 99% (active) | 88.6% (active) | 96% (active) | 99% (active) | 90.5% (active) | 98% (active) | 99% (active) | 91.2% (active) | 97% (active) | 99% (active) | 85.3% (active)
9 | Clc1cc2c(c3ncccc13)OCN(CCc1ccccc1)C2 | 5% | 8% | 98.7% (active) | -3% | -5% | 94.2% (active) | 2% | 7% | 99.2% (active) | 1% | 16% | 78.5% (active) | 4% | 0% | 69.6% | 2% | 10% | 98.4% (active)
10 | COC(=O)C1c2cc3c(c(O)c2CCC1(C)O)C(=O)c1c(O)cc2c(c1C3=O)OC1OC2(C)C(O)C(N(C)C)C1O (configuration not stated) | 19% | 63% | 91.9% (active) | 28% | 59% | 86.3% (active) | 12% | 58% | 92.6% (active) | 15% | 73% (active) | 69.3% | 72% (active) | 90% (active) | 83.8% (active) | 36% | 98% (active) | 93% (active)
11 | O=c1c(-c2ccccc2)c1-c1ccccc1 | 7% | 92% (active) | 98.7% (active) | 4% | 95% (active) | 99.3% (active) | 8% | 90% (active) | 98.9% (active) | -2% | 96% (active) | 97.6% (active) | 5% | 91% (active) | 99.2% (active) | 1% | 96% (active) | 99% (active)
12 | O=[N+]([O-])/C=C/c1cc2ccccc2[nH]1 | 6% | 99% (active) | 99.5% (active) | -6% | 100% (active) | 99.5% (active) | 9% | 99% (active) | 99.4% (active) | 11% | 99% (active) | 96.5% (active) | -8% | 100% (active) | 99.5% (active) | 16% | 99% (active) | 99.2% (active)
13 | CC(C)c1ccc2c(c1)CCC1C(C)(CNC(=O)S)CCCC21C.[Zn+2] (configuration not stated) | 9% | 13% | -8.15% | 8% | 30% | 46.8% | 5% | 40% | -10.6% | 10% | 4% | 38.5% | 6% | 35% | 2% | 5% | 29% | -10.6%
14 | CC(C)(C)CC(=O)O | 8% | 9% | 5.05% | 5% | 3% | 18.1% | -5% | 2% | 29.1% | -2% | -4% | 27.1% | 2% | 13% | 26.9% | 7% | 8% | -2.2%
15 | O=[N+]([O-])c1cc(C(F)(F)F)ccc1SSc1ccc(C(F)(F)F)cc1[N+](=O)[O-] | 45% | 86% (active) | 60.9% | 39% | 88% (active) | 50% | 42% | 93% (active) | 68.5% | 42% | 64% | 54.7% | 42% | 92% (active) | 66.7% | 59% | 88% (active) | 58.4%
16 | O=C1OC(=O)C2C1C1C(c3ccccc3)=C(c3ccccc3)C2(O)C2C(=O)OC(=O)C12 (configuration not stated) | 25% | 25% | 76.2% (active) | 7% | 7% | 81% (active) | 16% | 16% | 69.7% | 17% | 17% | 52.5% | 4% | 4% | 74% (active) | 18% | 18% | 29.7%
17 | OC(CCl)c1ccc2ccc3c(c2c1)Nc1ccccc1S3 (configuration not stated) | 0% | 80% (active) | 80.4% (active) | -1% | 88% (active) | 97.2% (active) | 2% | 83% (active) | 97.2% (active) | -1% | 75% (active) | 78.8% (active) | 4% | 87% (active) | 87.9% (active) | -1% | 86% (active) | 96.5% (active)
18 | CCC(CC)C1(C(=O)OCCN(CC)CC)CCCCC1 | 1% | 48% | 72.5% (active) | -1% | 13% | 5.8% | -2% | 20% | 45% | 2% | 9% | 3.5% | -1% | 48% | 73% (active) | 4% | 32% | 43.2%
19 | O=S1(=O)CCN(c2ccccc2CC(c2c[nH]c3ccccc23)c2c[nH]c3ccccc23)CC1 | 29% | 90% (active) | 88.5% (active) | -5% | 73% (active) | 74.8% (active) | 3% | 79% (active) | 87.7% (active) | 5% | 62% | 86.2% (active) | 14% | 89% (active) | 90.6% (active) | 34% | 94% (active) | 91.9% (active)

Reference: PubChem BioAssay (NCI)
